According to PubChem BioAssay (NCATS):
Records with an inconclusive call do not appear. Active and inactive are the calls of the source. Unless noted, the call rests on the fitted dose curve; in most records, active means well fitted curve in the direction sought with a large enough effect; inconclusive means small, poorly fitted or top-dose-only effect, or another doubt; inactive means no such curve, though single readings can be large; an effect the other way counts as inactive or inconclusive.

Tests used:
[1] = target: Lysosomal acid glucosylceramidase (Homo sapiens) (UniProt P04062); assay: Glucocerebrosidase-p2 (AID 348; in the data active means potency below about 10 µM; further: potency means the concentration at half of the fitted maximal effect); details: purified GBA, blue fluorogenic substrate, 40 min
Sequence of Lysosomal acid glucosylceramidase (Homo sapiens) (P04062 whole entry, looked up): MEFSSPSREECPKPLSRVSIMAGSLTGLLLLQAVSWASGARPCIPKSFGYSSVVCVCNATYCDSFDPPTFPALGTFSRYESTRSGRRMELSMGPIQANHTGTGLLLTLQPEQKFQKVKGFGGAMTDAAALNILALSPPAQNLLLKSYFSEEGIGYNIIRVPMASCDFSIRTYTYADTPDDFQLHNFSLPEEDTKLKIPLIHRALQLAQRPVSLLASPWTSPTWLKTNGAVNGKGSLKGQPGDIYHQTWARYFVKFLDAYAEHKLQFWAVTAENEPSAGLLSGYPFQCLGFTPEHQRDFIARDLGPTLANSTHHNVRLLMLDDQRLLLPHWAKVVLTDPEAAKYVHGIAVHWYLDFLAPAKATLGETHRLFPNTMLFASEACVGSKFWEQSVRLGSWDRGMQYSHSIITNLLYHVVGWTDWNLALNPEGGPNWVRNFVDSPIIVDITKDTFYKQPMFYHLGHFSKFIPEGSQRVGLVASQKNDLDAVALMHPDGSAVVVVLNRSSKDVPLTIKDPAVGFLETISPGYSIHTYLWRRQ
Procedure, shortened: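 Normal human glucocerebrosidase (0.2 nM) with blue fluorogenic substrate (80 uM final) in citrate/phosphate pH 5.9 with 10mM sodium taurocholate, 0.01% tween-20; 40 min RT, NaOH/glycine stop; fluorescence Ex 365/Em 440; AC50 from a titration from 0.6 nM upwards.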

[2] = AP1 Signaling Pathway (AID 357; active means well fitted curve in either direction with a large enough effect, not every such curve was filed as active;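 further: ME-180 reporter cells stimulated with EGF at its EC50 level; on the % scale 0 is the no-effect control and ±100 the full control effect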); details: ME-180 AP-1-bla reporter, EGF-induced, beta-lactamase ratio, 5 h; at 7.69 µM (top of the series) unless noted
Procedure, shortened: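 AP-1-bla ME-180 cells, Opti-MEM + 0.5% dialyzed FBS, plated overnight 37 °C. Cpd titration + EC50 EGF, 5 h 37 °C. CCF4 2.5 h RT; ex 405, em 460/530 ratio → %activity, AC50.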

[3] = NFAT Signaling Pathway (AID 444; active means well fitted curve in either direction with a large enough effect, not every such curve was filed as active;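 further: carbachol stimulus at about its EC50 of 1 µM final; on the % scale 0 is the no-effect control and ±100 the full control effect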); details: Jurkat NFAT-bla M1, carbachol, beta-lactamase ratio, 5 h; at 7.69 µM (top of the series) unless noted
Procedure, shortened: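 Jurkat cells carrying an NFAT-driven β-lactamase reporter and co-transfected muscarinic M1 receptor were treated with compound plus carbachol (1 uM final, an EC50 level) for 5 h at 37 °C. CCF4 loading followed for 1 h at RT; 460/530 nm ratio gave %activity.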

[4] = Stat Signaling Pathway (AID 446; active means well fitted curve in either direction with a large enough effect, not every such curve was filed as active;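 further: ME-180 cervical cancer cells given 40 pM IL-6 alongside compound; SIE-controlled beta-lactamase reporter measured as 460/530 nm FRET emission ratio; on the % scale 0 is the no-effect control and ±100 the full control effect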); details: ME-180 SIE beta-lactamase reporter, IL-6 stimulated, 5 h; at 7.69 µM (top of the series) unless noted
Procedure, shortened: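 Normalization used AC90 stimulation (300 pM IL-6) and AC90 inhibition (125 nM pan-JAK inhibitor at 40 pM IL-6). The underlying signal is SIE-driven beta-lactamase in ME-180 cells after 5 h IL-6 exposure with compound.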

[5] = target: Glucocorticoid receptor (Homo sapiens) (UniProt P04150); assay: GR-GFP Redistribution (AID 450;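 active means compounds whose dose series gives a full or clear partial fitted curve of increased nuclear translocation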; further: potency means the concentration at half of the fitted maximal effect); details: U2OS GR-GFP nuclear translocation, laser cytometry, 2 h
Sequence of Glucocorticoid receptor (Homo sapiens) (P04150 whole entry, looked up, the tested form may be a part): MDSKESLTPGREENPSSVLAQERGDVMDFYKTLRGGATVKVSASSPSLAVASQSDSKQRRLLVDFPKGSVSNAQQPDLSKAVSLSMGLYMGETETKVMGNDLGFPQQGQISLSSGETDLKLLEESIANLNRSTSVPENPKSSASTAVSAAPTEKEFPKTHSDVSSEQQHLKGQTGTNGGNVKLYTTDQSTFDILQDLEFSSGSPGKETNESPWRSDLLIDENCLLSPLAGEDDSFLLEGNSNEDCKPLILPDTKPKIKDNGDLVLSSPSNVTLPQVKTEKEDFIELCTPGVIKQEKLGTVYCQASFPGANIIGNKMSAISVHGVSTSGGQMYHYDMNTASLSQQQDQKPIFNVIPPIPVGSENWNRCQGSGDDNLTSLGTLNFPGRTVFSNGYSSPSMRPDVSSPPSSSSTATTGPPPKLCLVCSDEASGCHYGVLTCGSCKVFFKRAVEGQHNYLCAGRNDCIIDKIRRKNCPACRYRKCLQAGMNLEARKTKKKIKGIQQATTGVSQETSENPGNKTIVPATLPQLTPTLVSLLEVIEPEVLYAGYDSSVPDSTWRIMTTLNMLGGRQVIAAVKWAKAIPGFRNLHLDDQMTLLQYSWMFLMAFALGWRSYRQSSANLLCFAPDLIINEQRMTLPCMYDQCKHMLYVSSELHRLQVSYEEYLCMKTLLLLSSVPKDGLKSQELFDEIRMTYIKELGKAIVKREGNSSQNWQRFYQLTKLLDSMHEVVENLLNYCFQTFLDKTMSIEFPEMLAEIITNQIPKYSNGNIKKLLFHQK

[6] = target: Glucocorticoid receptor (Homo sapiens) (UniProt P04150); assay: GR-EFC Redistribution (AID 451; calls by dose curve; further: potency means the concentration at half of the fitted maximal effect); details: CHO-K1 GR-EFC translocation, beta-gal luminescence, 2 h
Procedure, shortened: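 CHO-K1 cells stably expressing nuclear-localized β-gal enzyme acceptor and GR fused C-terminally to the enzyme donor fragment; ligand-driven nuclear translocation restores β-gal by complementation. Compounds titrated up to 46 uM final, 2 h at 37 °C; luminescence read.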

[7] = target: Mitogen-activated protein kinase 10 (Mus musculus) (UniProt Q61831); assay: JNK3 AlphaScreen Assay (AID 530; active means well fitted curve in either direction with a large enough effect, not every such curve was filed as active;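 further: kinase came from lysate of stimulated human HepG2 cells; signal reports phosphorylation of biotinylated GST-cJun 1-79 at Ser73 with 10 µM ATP; on the % scale 0 is the no-effect control and ±100 the full control effect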); details: JNK3 lysate, c-Jun phosphorylation; series mostly up to 57.1 µM
Procedure, shortened: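 Phosphorylation of biotinylated GST-cJun(1-79) at Ser73 is measured by AlphaScreen proximity luminescence. Enzyme is JNK3 in HepG2 lysates activated with interleukin-1beta and tumor necrosis factor alpha; ATP is 10 uM final.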

[8] = target: 3',5'-cyclic-AMP phosphodiesterase 4B (Homo sapiens) (UniProt Q07343); assay: qHTS Assay for Inhibitors of PDE-IV (AID 607; active means well fitted activation curve with a large enough effect in the main read-out, with a control signal flat, not every such curve was filed as active; further: % of control where 0% means no effect); details: HEK293 ACTOne CNG channel cells, membrane potential fluorescence; series mostly up to 22.9 µM
Sequence of 3',5'-cyclic-AMP phosphodiesterase 4B (Homo sapiens) (Q07343 whole entry, looked up): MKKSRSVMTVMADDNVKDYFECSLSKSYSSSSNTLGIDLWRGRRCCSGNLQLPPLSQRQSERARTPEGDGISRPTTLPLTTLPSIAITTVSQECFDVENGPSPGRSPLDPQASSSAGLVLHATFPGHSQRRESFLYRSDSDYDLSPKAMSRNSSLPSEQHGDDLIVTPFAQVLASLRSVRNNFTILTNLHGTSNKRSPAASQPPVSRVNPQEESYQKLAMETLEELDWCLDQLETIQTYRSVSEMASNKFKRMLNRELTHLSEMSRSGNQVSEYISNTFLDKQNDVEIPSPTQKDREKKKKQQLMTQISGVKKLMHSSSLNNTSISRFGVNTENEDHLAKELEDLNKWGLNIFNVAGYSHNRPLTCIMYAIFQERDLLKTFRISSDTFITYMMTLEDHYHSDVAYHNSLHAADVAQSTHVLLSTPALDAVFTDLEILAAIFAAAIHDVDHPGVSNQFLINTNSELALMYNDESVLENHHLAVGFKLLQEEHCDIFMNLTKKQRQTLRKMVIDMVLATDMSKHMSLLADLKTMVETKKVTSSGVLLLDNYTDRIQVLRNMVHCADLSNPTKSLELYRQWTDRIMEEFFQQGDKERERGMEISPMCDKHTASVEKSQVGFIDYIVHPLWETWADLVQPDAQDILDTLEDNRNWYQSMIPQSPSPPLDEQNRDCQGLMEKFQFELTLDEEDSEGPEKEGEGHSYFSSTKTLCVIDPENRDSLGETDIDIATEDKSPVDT
Procedure, shortened: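 HEK293 ACTOne cells with CNG channel (1000/well), endogenous PDE4; membrane potential dye, compounds up to 22.9 uM final. Fluorescence Ex 535/Em 590; RO 20-1724 (100 uM final) as reference.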

[9] = qHTS Assay for Lipid Storage Modulators (AID 1519; calls by dose curve); details: Drosophila S3 cells, BODIPY lipid droplet/cell ratio, laser cytometry, cells loaded with oleic acid; for activity change, negative = inhibition: at 57.5 µM (top of the series)
Procedure, shortened: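 Cells seeded at 5,000 per well were treated with compounds over a concentration series and loaded with oleic acid (400 uM, as added). Lipid droplet fluorescence (488 nm excitation, 500-530 nm channel) was read by laser-scanning cytometry and normalized to 20 uM Triacsin C.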

[10] = target: Dual specificity protein kinase CLK4 (Homo sapiens) (UniProt Q9HAZ1); assay: qHTS Assay for Inhibitors of CDC-like Kinase 4 (Kinase-Glo Assay) (AID 1770); details: recombinant Clk4, Kinase-Glo ATP depletion luminescence; series mostly up to 66.7 µM; further: nearly all actives have a fitted effect of over 65% in size; further: potency means the concentration at half of the fitted maximal effect
Sequence of Dual specificity protein kinase CLK4 (Homo sapiens) (Q9HAZ1 whole entry, looked up): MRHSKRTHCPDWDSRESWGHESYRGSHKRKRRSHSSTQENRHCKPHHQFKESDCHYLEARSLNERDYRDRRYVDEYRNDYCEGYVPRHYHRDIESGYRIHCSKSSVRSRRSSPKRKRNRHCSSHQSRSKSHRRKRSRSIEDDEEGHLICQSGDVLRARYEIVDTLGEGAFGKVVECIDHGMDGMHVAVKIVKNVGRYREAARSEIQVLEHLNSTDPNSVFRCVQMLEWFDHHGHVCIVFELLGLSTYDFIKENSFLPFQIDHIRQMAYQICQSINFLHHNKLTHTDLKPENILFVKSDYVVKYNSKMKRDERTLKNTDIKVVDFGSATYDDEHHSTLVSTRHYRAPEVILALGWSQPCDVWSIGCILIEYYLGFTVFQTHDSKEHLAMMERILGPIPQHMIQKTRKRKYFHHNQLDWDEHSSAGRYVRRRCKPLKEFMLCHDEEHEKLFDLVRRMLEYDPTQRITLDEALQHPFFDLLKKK
Procedure, shortened: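 Substrate mix (RS peptide 100 uM, ATP 1 uM) dispensed, compound pinned in, then Clk4 added to 25 nM final. Incubated 4.5 h at RT; Kinase-Glo reagent added, luminescence read after 5 min.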

[11] = target: Dual specificity protein kinase CLK4 (Homo sapiens) (UniProt Q9HAZ1); assay: qHTS Assay for Inhibitors of CDC-like Kinase 4 (ADP-Glo Assay) (AID 1771); details: recombinant CLK4, ADP-Glo luminescence; series mostly up to 80 µM; further: on the % scale 0 is the no-effect control and ±100 the full control effect; nearly all actives have a fitted effect of over 70% in size
Procedure, shortened: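 Compounds are pin-transferred onto substrate mix (100 uM RS peptide, 1 uM ATP), then 25 nM Clk4 is added. After 1 hr at room temperature, ADP-Glo reagent runs 45 min, detection reagent 30 min, then luminescence is read.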

[12] = target: Ubiquitin carboxyl-terminal hydrolase 1 (Homo sapiens) (UniProt O94782); assay: Inhibitors of USP1/UAF1: Pilot qHTS (AID 504865); details: purified USP1/UAF1, Ub-rhodamine cleavage fluorescence; series mostly up to 54.9 µM;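 further: rhodamine fluorescence freed from ubiquitin-rhodamine substrate followed over time; top concentration of the series differs between compounds; on the % scale 0 is the no-effect control and ±100 the full control effect; nearly all actives have a fitted effect of over 35% in size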
Sequence of Ubiquitin carboxyl-terminal hydrolase 1 (Homo sapiens) (O94782 whole entry, looked up): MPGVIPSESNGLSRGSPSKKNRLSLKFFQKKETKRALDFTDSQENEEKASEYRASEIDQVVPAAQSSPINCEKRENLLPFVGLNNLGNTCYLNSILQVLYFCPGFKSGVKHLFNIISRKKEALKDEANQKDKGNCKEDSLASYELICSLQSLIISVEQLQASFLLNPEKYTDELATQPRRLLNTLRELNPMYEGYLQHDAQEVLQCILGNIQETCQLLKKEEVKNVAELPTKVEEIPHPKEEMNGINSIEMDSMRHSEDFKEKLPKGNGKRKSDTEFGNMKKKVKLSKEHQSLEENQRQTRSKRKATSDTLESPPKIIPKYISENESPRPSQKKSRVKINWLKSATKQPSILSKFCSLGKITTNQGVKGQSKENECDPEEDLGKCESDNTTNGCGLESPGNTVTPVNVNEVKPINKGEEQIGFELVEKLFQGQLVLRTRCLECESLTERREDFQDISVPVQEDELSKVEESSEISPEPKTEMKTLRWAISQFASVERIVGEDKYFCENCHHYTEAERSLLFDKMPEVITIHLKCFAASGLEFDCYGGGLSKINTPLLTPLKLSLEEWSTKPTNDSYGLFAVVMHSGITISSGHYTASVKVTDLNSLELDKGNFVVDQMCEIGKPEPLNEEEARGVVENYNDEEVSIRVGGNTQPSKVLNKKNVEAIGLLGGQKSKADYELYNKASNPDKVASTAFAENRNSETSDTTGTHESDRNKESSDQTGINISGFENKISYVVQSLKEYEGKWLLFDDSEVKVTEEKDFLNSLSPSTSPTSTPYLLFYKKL
Procedure, shortened: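 In 50mM HEPES pH 7.8 containing 0.5mM EDTA, 1mM TCEP, 0.1 mg/ml BSA and 0.01% Tween-20, 1nM USP1/UAF1 is exposed to compound for 15 min, then Ub-Rho (150nM final) is added and fluorescence is read over time.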

[13] = Primary qHTS for small molecule stabilizers of the endoplasmic reticulum resident proteome: Secreted ER Calcium Modulated Protein (SERCaMP) assay (AID 1508630); details: SH-SY5Y GLuc-SERCaMP (Gaussia luciferase released on ER calcium loss) secretion, thapsigargin, luminescence; series mostly up to 38.4 µM; further: on the % scale 0 is the no-effect control and ±100 the full control effect
Procedure, shortened: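 The SH-SY5Y reporter protocol was run at 3 concentrations up to 38.3 uM (primary) or 11 concentrations (follow-up): 16 h compound, 100 nM thapsigargin for 4 h, then extracellular luciferase luminescence.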

[14] = target: Cytochrome P450 1A2 (Homo sapiens) (UniProt P05177); assay: p450-cyp1a2 (AID 410; calls by dose curve; further: potency means the concentration at half of the fitted maximal effect); details: recombinant CYP1A2, luciferin-ME demethylation, luminescence; series mostly up to 57 µM
Sequence of Cytochrome P450 1A2 (Homo sapiens) (P05177 whole entry, looked up): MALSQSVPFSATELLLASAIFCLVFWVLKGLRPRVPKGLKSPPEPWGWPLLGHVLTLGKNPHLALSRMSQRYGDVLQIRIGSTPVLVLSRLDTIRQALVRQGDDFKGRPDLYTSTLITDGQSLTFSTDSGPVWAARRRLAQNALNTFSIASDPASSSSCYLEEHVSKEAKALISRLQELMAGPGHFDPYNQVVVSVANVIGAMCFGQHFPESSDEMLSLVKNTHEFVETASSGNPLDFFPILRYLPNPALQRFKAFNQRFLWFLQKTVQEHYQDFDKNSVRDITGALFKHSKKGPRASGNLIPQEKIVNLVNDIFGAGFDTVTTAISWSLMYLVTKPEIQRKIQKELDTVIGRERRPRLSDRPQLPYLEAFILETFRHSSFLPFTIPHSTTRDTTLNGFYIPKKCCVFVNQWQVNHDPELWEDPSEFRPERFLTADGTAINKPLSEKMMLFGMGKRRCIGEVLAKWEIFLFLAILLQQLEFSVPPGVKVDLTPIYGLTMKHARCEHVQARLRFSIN
Procedure, shortened: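 O-Demethylation of luciferin 6' methyl ether by human CYP1A2 is monitored as luciferase luminescence. Substrate sits at Km (100uM); enzyme is 20nM. Values are scaled to 57 uM furafylline as maximal inhibition.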

[15] = target: Cytochrome P450 3A4 (Homo sapiens) (UniProt P08684); assay: qHTS Assay for Activators of Cytochrome P450 3A4 (AID 885); details: recombinant CYP3A4, Luciferin-PPXE luminescence, 60 min; series mostly up to 57.1 µM; further: nearly all actives have a fitted effect of over 65% in size
Sequence of Cytochrome P450 3A4 (Homo sapiens) (P08684 whole entry, looked up): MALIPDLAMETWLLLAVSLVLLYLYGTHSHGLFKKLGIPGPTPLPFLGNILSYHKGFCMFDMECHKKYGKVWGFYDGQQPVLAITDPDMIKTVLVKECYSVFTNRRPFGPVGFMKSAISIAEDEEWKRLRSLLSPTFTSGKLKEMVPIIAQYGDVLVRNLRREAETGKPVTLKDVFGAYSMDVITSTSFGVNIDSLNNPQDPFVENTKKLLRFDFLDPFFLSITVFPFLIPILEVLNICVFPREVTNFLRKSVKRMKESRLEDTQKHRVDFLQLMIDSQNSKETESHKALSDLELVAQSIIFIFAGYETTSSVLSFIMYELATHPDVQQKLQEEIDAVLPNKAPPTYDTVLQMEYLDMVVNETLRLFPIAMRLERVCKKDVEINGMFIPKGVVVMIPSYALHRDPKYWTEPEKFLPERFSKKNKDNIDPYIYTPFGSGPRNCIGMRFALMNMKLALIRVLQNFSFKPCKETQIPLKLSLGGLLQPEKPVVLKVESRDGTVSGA
Procedure, shortened: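 Human CYP3A4 dealkylates Luciferin-PPXE to luciferin, which luciferase detection converts to light. Substrate was at its KM (25uM), buffer 200mM KPO4, reaction 60 min at RT.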

[16] = qHTS Assay for Identification of Small Molecule Agonists for Hypoxia Response Element Signaling Pathway (AID 914; active means well fitted activation curve with a large enough effect in the signal ratio, with a control signal flat, not every such curve was filed as active; the % refers to the signal ratio; further: potency means the concentration at half of the fitted maximal effect); details: ME-180 (cervical carcinoma) HRE-bla reporter, beta-lactamase ratio, CoCl2, 17 h; activation: stronger effect = higher value
Procedure, shortened: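 HRE-bla ME-180 cells, overnight plating in Opti-MEM with 0.5% dialyzed FBS; cpd titration + EC50 CoCl2, 17 h, 37 degrees Celsius; CCF4 2.5 h RT; 460/530 nm ratio; AC50.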

[17] = target: Dual specificity protein kinase CLK4 (Homo sapiens) (UniProt Q9HAZ1); assay: qHTS Assay for Inhibitors of CDC-like Kinase 4 (ADP-FP Assay) (AID 1795); details: Transcreener ADP fluorescence polarization; series mostly up to 50 µM;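 further: recombinant human CLK4 phosphorylating RS repeat peptide at 1 µM ATP; on the % scale 0 is the no-effect control and ±100 the full control effect; nearly all actives have a fitted effect of over 60% in size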
Procedure, shortened: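 Clk4 6.25 nM; RS peptide 100 uM; ATP 1 uM; 25 mM Tris pH 7.5, 10 mM MgCl2; 1 h reaction. ADP detected via antibody/orange tracer FP displacement; TG003 positive control.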

[18] = target: Cytochrome P450 2C9 (Homo sapiens) (UniProt P11712); assay: qHTS Assay for Inhibitors and Substrates of Cytochrome P450 2C9 (AID 883); details: recombinant CYP2C9, luciferin-H luminescence, 60 min; series mostly up to 57.1 µM; further: on the % scale 0 is the no-effect control and ±100 the full control effect; nearly all actives have a fitted effect of over 60% in size
Sequence of Cytochrome P450 2C9 (Homo sapiens) (P11712 whole entry, looked up): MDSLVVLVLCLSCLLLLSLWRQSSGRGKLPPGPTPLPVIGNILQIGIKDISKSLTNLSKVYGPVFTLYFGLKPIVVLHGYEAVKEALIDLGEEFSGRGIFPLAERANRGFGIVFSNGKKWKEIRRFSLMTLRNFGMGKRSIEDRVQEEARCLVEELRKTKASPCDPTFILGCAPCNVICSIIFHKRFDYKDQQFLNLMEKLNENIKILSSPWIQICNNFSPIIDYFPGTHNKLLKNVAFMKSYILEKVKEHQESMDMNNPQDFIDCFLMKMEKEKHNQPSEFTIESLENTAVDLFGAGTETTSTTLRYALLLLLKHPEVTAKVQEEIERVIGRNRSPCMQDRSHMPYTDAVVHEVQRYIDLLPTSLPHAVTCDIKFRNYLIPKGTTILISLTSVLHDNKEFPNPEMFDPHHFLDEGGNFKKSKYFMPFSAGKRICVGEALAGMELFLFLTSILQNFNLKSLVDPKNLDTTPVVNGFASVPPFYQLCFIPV
Procedure, shortened: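 CYP2C9 deoxyluciferin hydroxylation, 37C, 60 min with NADPH regeneration; 10nM enzyme, 100uM Luciferin-H (KM). Glo detection reagent stopped reaction; luminescence normalized to sulphaphenazole (57uM) full inhibition.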

[19] = measured here: cell count channel max response
[20] = measured here: lipid channel max response

SMILES: Cc1noc(C)c1-c1cc(N2CCNCC2)ncn1
- Potency [1]: > 11.4 µM (inactive)
- activity change, negative = inhibition [2]: -3.92% (inactive)
- activity change, negative = inhibition [3]: 7.79% (inactive)
- activity, negative = inhibition [4]: 5.3% (inactive)
- Potency [5]: > 46 µM (inactive)
- Potency [6]: > 46 µM (inactive)
- outcome [7]: inactive
- Potency [8]: inactive
- activity change, negative = inhibition [9]: 5.16% (inactive)
- max response [9, 19]: 1.52%
- max response [9, 20]: 8.99%
- Potency [10]: inactive
- Potency [11]: inactive
- Potency [12]: inactive
- Potency [13]: inactive

SMILES: COCCNc1ncncc1-c1ccccc1OC
- Potency [1]: > 11.4 µM (inactive)
- activity change, negative = inhibition [2]: 0.174% (inactive)
- activity change, negative = inhibition [3]: 6.41% (inactive)
- activity, negative = inhibition [4]: 16.6% (inactive)
- Potency [5]: > 46 µM (inactive)
- Potency [6]: > 46 µM (inactive)
- outcome [7]: inactive
- Potency [8]: inactive
- activity change, negative = inhibition [9]: 4.36% (inactive)
- max response [9, 19]: 20.6%
- max response [9, 20]: 16.6%
- Potency [10]: inactive
- Potency [11]: inactive
- Potency [12]: inactive
- Potency [13]: inactive

SMILES: N#Cc1cccc(-c2nc3cnc(N4CCOCC4)nc3n(C3CC3)c2=O)c1
- Potency [14]: 2.51 µM (active)
- Potency [5]: > 9.22 µM (inactive)
- Potency [6]: > 46 µM (inactive)
- outcome [7]: inactive
- Potency [8]: inactive
- Potency [15]: inactive
- Potency [16]: 3.16 µM (active)
- activity change, negative = inhibition [9]: -2.2% (inactive)
- max response [9, 19]: 17.6%
- max response [9, 20]: 13.2%
- Potency [10]: inactive
- Potency [17]: inactive
- Potency [12]: inactive
- Potency [13]: inactive

SMILES: CCNc1ncc2nc(-c3cn(C)c4ccccc34)c(=O)n(-c3ccccc3)c2n1
- Potency [1]: > 11.4 µM (inactive)
- activity change, negative = inhibition [2]: 2.53% (inactive)
- Potency [14]: 15.8 µM (active)
- activity change, negative = inhibition [3]: 3.22% (inactive)
- activity, negative = inhibition [4]: -9.31% (inactive)
- Potency [5]: > 9.22 µM (inactive)
- Potency [6]: > 46 µM (inactive)
- outcome [7]: inactive
- Potency [18]: inactive
- Potency [15]: inactive
- activity change, negative = inhibition [9]: -0.273% (inactive)
- max response [9, 19]: 19.3%
- max response [9, 20]: 17.5%
- Potency [10]: 20 µM (active)
- Potency [12]: inactive
- Potency [13]: inactive

SMILES: CC(=O)NCCNc1cc(-c2ccccc2C)ncn1
- Potency [1]: > 11.4 µM (inactive)
- activity change, negative = inhibition [2]: 12% (inactive)
- Potency [14]: 15.8 µM (active)
- activity, negative = inhibition [4]: 16.5% (inactive)
- Potency [5]: > 46 µM (inactive)
- Potency [6]: > 46 µM (inactive)
- outcome [7]: inactive
- Potency [8]: inactive
- activity change, negative = inhibition [9]: 3.34% (inactive)
- max response [9, 19]: 16.2%
- max response [9, 20]: 17.3%
- Potency [10]: inactive
- Potency [12]: inactive
- Potency [13]: inactive
